The record followed here is PubChem BioAssay (NCI).

This is part of a sample that, as a whole, favours compounds with a hit. Of some 83,000 tested, about 20% had one in any assay.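 Single-dose data. Exposure time 48 hours. Values below 10 considered active.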 A number with no mark means an inactive call. Activity calls are given as the source filed them.

Among the test systems are DU-145 prostate; K-562 leukemia; MALME-3M melanoma; MDA-MB-231 breast; RXF 393 renal; SF-268 CNS; SF-295 CNS; SF-539 CNS; UACC-257 melanoma; M14 melanoma; HCT-15 colon; HT29 colon; SNB-75 CNS; SNB-19 CNS; U251 CNS; PC-3 prostate; UACC-62 melanoma; LOX IMVI melanoma; SK-MEL-28 melanoma; SK-MEL-5 melanoma.
What all share (assay): NCI-60 one-dose screen, 48 h (100 = growth as untreated, 0 = no growth, -100 = all killed)
Holding throughout (conditions): 10 µM unless noted

As to `CCCCC1COc2cccc3c(SCC(=O)N(C)c4cccc5ccccc45)cc[n+]1c23` (stereo not given), the growth in the test on DU-145 prostate is 105%; with K-562 leukemia, 88.4%; with MALME-3M melanoma, 107%; with MDA-MB-231 breast, 110%; with RXF 393 renal, 115%; with SF-268 CNS, 112%. In addition, the growth in the test on SF-295 CNS is 96.5%; in the test on SF-539 CNS, 96.7%; with UACC-257 melanoma it was 101%; in the test with M14 melanoma it was 82.8%; in the test with HCT-15 colon it was 94.3%; in the test with HT29 colon, 103%. Also, the growth is 104% in the test on SNB-75 CNS; 98.7% in the test with SNB-19 CNS; 99.3% with U251 CNS; 95.8% in the test on PC-3 prostate; 99.9% with UACC-62 melanoma; 91.2% in the test with LOX IMVI melanoma. In addition, the growth in the test with SK-MEL-28 melanoma was 111%.
As for `COc1cc(C(=O)N(C(C)C)C2CCCCC2)cc(OC)c1OC`, the growth in the test with DU-145 prostate is 112%; in the test on K-562 leukemia it was 98.7%; in the test with MALME-3M melanoma, 99.5%; in the test with MDA-MB-231 breast, 127%; with RXF 393 renal it was 97.4%; in the test on SF-268 CNS, 98.1%. Besides, the growth in the test on SF-295 CNS is 109%; in the test on SF-539 CNS, 101%; in the test on UACC-257 melanoma it was 93.7%; in the test on M14 melanoma it was 132%; in the test with HCT-15 colon it was 103%; in the test on HT29 colon it was 99.2%. The growth with SNB-75 CNS was 87.6%; with SNB-19 CNS it was 97.9%; in the test on U251 CNS, 102%; in the test on PC-3 prostate, 89.8%; in the test with UACC-62 melanoma, 96.5%; in the test on LOX IMVI melanoma it was 94.6%. In the test with SK-MEL-28 melanoma, the growth was 105%.
Consider `CN1CCC(OC2c3ccccc3CCc3ccccc32)CC1`, for which the growth in the test on DU-145 prostate is 107%; with K-562 leukemia it was 96.8%; in the test on MALME-3M melanoma it was 102%; in the test with MDA-MB-231 breast it was 74.8%; with RXF 393 renal, 89.2%; with SF-268 CNS it was 89.5%. Further, the growth is 88.6% with SF-295 CNS; 102% in the test with SF-539 CNS; 92.6% in the test on UACC-257 melanoma; 103% in the test on M14 melanoma; 98.8% in the test with HCT-15 colon; 90.1% in the test with HT29 colon. Moreover, the growth with SNB-75 CNS was 65.7%; with SNB-19 CNS, 99.2%; in the test with U251 CNS, 92.5%; in the test on PC-3 prostate, 78.3%; with UACC-62 melanoma, 98.4%; in the test with LOX IMVI melanoma, 91.1%. Moreover, the growth in the test on SK-MEL-28 melanoma is 94.2%.
On to `O=c1oc2ccccc2cc1-c1csc(N=Nc2c(O)[nH]c3ccc(Br)cc23)n1`, for which the growth in the test on DU-145 prostate is 109%; in the test on K-562 leukemia, 111%; in the test on MALME-3M melanoma it was 99%; with MDA-MB-231 breast it was 95.6%; in the test on RXF 393 renal it was 115%; in the test with SF-268 CNS, 101%. In addition, the growth in the test on SF-295 CNS is 101%; with SF-539 CNS, 99.5%; in the test with UACC-257 melanoma it was 97.3%; with M14 melanoma, 105%; in the test with HCT-15 colon it was 105%; with HT29 colon, 109%. For the same compound, the growth in the test with SNB-75 CNS is 86.2%; in the test with SNB-19 CNS, 95.8%; in the test with U251 CNS, 103%; in the test with PC-3 prostate, 102%; in the test with SK-MEL-5 melanoma, 96.5%; with SK-MEL-28 melanoma, 101%.
Turning to `C[C@@H](Oc1cc(-c2cnn(C3CC4(CNC4)C3)c2)cnc1N)c1c(Cl)ccc(F)c1Cl`, the growth is 46.6% with DU-145 prostate; 5.12% (active) with K-562 leukemia; 48.5% in the test with MALME-3M melanoma; 37.9% in the test with MDA-MB-231 breast; 21.7% in the test on RXF 393 renal; 39.6% with SF-268 CNS. Moreover, the growth with SF-295 CNS is 24.5%; with SF-539 CNS, 28.9%; in the test on UACC-257 melanoma it was 8.56% (active); with M14 melanoma, 30.2%; with HCT-15 colon, 35.4%; in the test with HT29 colon it was -11.9% (active). The growth in the test on SNB-75 CNS is 25.1%; in the test on SNB-19 CNS, 96.7%; in the test on U251 CNS, 61.8%; in the test with PC-3 prostate it was 24.7%; in the test with UACC-62 melanoma it was 53%; with LOX IMVI melanoma it was 11.5%. Also, the growth in the test on SK-MEL-28 melanoma was 58.9%.
For the compound `COc1cc(C2=NN(c3ccc(S(N)(=O)=O)cc3)C(c3ccc(Cl)cc3)C2)cc(OC)c1OC` (stereo not given), the growth was 65.9% in the test with DU-145 prostate; 18.7% in the test with K-562 leukemia; 85.7% with MALME-3M melanoma; 43.7% with MDA-MB-231 breast; 34.8% with RXF 393 renal; 48.2% with SF-268 CNS. The growth in the test on SF-295 CNS is 25%; in the test on SF-539 CNS, 69.1%; in the test on UACC-257 melanoma it was 57.5%; with M14 melanoma, 45.7%; with HCT-15 colon it was 43.1%; in the test on HT29 colon, 32.1%. The growth with SNB-75 CNS was 41.5%; in the test on SNB-19 CNS, 56.5%; in the test on U251 CNS, 23.9%; with SK-MEL-5 melanoma, 27.5%; with LOX IMVI melanoma it was 42.5%; in the test with SK-MEL-28 melanoma, 44.3%.
Consider `COc1cc(Cn2cc(F)c(=O)[nH]c2=O)cc(OC)c1`, for which the growth in the test on DU-145 prostate is 114% [50 µM]; with K-562 leukemia, 95.6% [50 µM]; in the test with MALME-3M melanoma it was 108% [50 µM]; in the test on MDA-MB-231 breast it was 95.7% [50 µM]; with RXF 393 renal, 99.5% [50 µM]; with SF-268 CNS, 96.1% [50 µM]. Besides, the growth in the test on SF-295 CNS was 101% [50 µM]; in the test with SF-539 CNS, 101% [50 µM]; in the test on UACC-257 melanoma it was 110% [50 µM]; with M14 melanoma it was 100% [50 µM]; in the test with HCT-15 colon it was 103% [50 µM]; with HT29 colon, 110% [50 µM]. Besides, the growth is 91.2% [50 µM] with SNB-75 CNS; 101% [50 µM] in the test on SNB-19 CNS; 106% [50 µM] in the test on U251 CNS; 101% [50 µM] in the test with PC-3 prostate; 97.5% [50 µM] in the test on UACC-62 melanoma; 86.2% [50 µM] in the test with LOX IMVI melanoma. The growth with SK-MEL-28 melanoma is 109% [50 µM].
On to `COc1ccc(-c2[nH]ncc2Nc2cc(OC)c(OC)c(OC)c2)cc1`, for which the growth was 46.5% in the test with DU-145 prostate; 57.2% with K-562 leukemia; 44.1% in the test with MALME-3M melanoma; 53.3% with MDA-MB-231 breast; 20.5% with RXF 393 renal; 53.1% in the test with SF-268 CNS. Also, the growth was 13% in the test with SF-295 CNS; 1.83% (active) in the test on SF-539 CNS; 66.5% in the test on UACC-257 melanoma; 31.1% with M14 melanoma; 32.2% with HCT-15 colon; 26.2% in the test on HT29 colon. For the same compound, the growth in the test with SNB-75 CNS was 44.6%; in the test on SNB-19 CNS it was 34.6%; in the test with U251 CNS, 31.1%; with PC-3 prostate it was 33.6%; in the test on UACC-62 melanoma, 27.4%; with LOX IMVI melanoma it was 46.1%. For the same compound, the growth in the test on SK-MEL-28 melanoma is 67.2%.
